Results as given in PubChem BioAssay.
The source made the active and inactive calls.

Assays:
[1] = small molecules captured by biotinylated probe aFSTL3 – biochemical, small-molecule microarray, fluorescence 635/667, stem cell growth factor project, primary screen (AID 1064); conditions: higher = more signal;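 also: measures binding of the biotinylated anti-FSTL3 antibody to printed compounds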
[2] = binders from COS7 lysate, DM2A8 probe, primary screen, torsin A project, cell lysate, small-molecule microarray, fluorescence 635/667 (AID 1065); conditions: higher = more signal, COS7 lysate expressing mutant human TOR1A
[3] = small molecules captured by biotinylated probe aFGF2 – biochemical, small-molecule microarray, fluorescence 635/667, stem cell growth factor project, primary screen (AID 1067); conditions: higher = more signal;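 also: measures binding of biotinylated aFGF2 protein to printed compounds on slides; z-score merges feature fluorescence and signal-to-noise across triplicate slides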
[4] = small molecules captured by biotinylated probe aFGF10 – biochemical, small-molecule microarray, fluorescence 635/667, stem cell growth factor project, primary screen (AID 1071); conditions: higher = more signal;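 also: score merges 667 nm spot intensity and signal to noise from triplicate slides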
[5] = target: Neurogenic locus notch homolog protein 2 (Homo sapiens) (UniProt Q04721); experiment: small molecules binding Notch2 protein – biochemical, small-molecule microarray, 635 nm fluorescence, stem cell growth factors, primary screen (AID 1073); conditions: higher = more signal
[6] = target: Pro-neuregulin-1, membrane-bound isoform (Homo sapiens) (UniProt Q02297); experiment: small molecules binding neuregulin-1 protein – biochemical, small-molecule microarray, fluorescence 635/667, psychiatric disease protein project, primary screen (AID 1075); conditions: NRG1 binding, 635 nm fluorescence, higher = more signal;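 also: score combines 667 nm spot fluorescence with signal to noise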
[7] = system: Neuregulin-1 EGF-like domain; experiment: small molecules binding NRG1 EGF domain – biochemical, small-molecule microarray, 635 nm fluorescence, primary screen (AID 1081); conditions: higher = more signal;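 also: binding of the protein to compounds printed on small-molecule microarray slides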
[8] = FRG1 expression reporter modulators in myotubes – cell-based, C2C12 myotubes, firefly/Renilla luciferase, luminescence, FRG1 inhibition for FSHD, primary screen (AID 1084); conditions: FRG1 promoter luciferase, higher = more signal, called active from +8 up or from −8 down
[9] = small molecules captured by biotinylated probe aFST – biochemical, small-molecule microarray, fluorescence 635/667, stem cell growth factor project, primary screen (AID 1086); conditions: higher = more signal;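 also: score merges 667 nm fluorescence with signal-to-noise of each printed compound spot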
[10] = binders of probe aHhip on microarray, primary screen, stem cell growth factor project, biochemical, small-molecule microarray, fluorescence 635/667 (AID 1087); conditions: higher = more signal;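 also: score merges spot fluorescence at 667nm with spot signal to noise ratio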
[11] = system: PRMT1 (protein arginine N-methyltransferase 1); experiment: small molecules binding arginine methyltransferase PRMT1 – biochemical, small-molecule microarray, 635 nm fluorescence, primary screen (AID 1088); conditions: higher = more signal;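 also: binding of Prmt1 protein to compounds spotted on small-molecule microarray slides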
[12] = growth effects on S. cerevisiae YJM789 – YJM789 clinical isolate, OD600, 24 h, basal, primary screen (AID 1089); conditions: higher = more signal, called active from +8 up or from −8 down;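 also: growth of clinical yeast isolate S. cerevisiae YJM 789 seeded 1000 cells per well; test concentration not given here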
[13] = S. pombe growth modifiers, basal conditions – strain 972, OD600, 24 h, no modulator, primary screen (AID 1090);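 also: basal condition with compound alone and no growth modifier present; test concentration not given here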; conditions: S. pombe 972 growth, higher = more signal, called active from +8 up or from −8 down
[14] = budding yeast growth modifiers under rapamycin – strain BY4716, OD600, 96 h, primary screen (AID 1091); also: test concentration not given here; conditions: S. cerevisiae BY4716 + rapamycin, higher = more signal, called active from +8 up or from −8 down
[15] = target: Torsin-1A-interacting protein 2 (Homo sapiens) (UniProt Q8NFQ8); experiment: small molecules binding lysate-expressed LULL1 – cell lysate, human LULL1 lysate, 635/667 nm fluorescence, primary screen (AID 1092); conditions: small-molecule microarray, hLULL1 lysate binding, 635 nm fluorescence; higher = more signal;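 also: probe is lysate of COS7 cells overexpressing human LULL1; score merges per-feature 667 nm fluorescence with signal-to-noise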
[16] = optical density change of DRC41 E. coli – strain DRC41, OD650, 24 h, E. coli filamentation project, primary screen (AID 1093);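 also: MC1000 strain lacking acrAB efflux and sulA so SOS filamentation is blocked; test concentration not given here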; conditions: E. coli DRC41 growth, higher = more signal, called active from +8 up or from −8 down
[17] = probe aLefty2 binding to arrayed compounds – biochemical, biotinylated probe, 635/667 nm fluorescence, primary screen (AID 1094); conditions: small-molecule microarray, higher = more signal;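 also: score merges spot fluorescence near 667 nm with spot signal-to-noise ratio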
[18] = system: Noggin (protein binding on small-molecule microarray); experiment: small molecules binding Noggin protein – biochemical, 635/667 nm fluorescence, primary screen (AID 1095); conditions: 635 nm fluorescence, higher = more signal;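 also: score merges 667 nm feature fluorescence with signal to noise over triplicate slides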
[19] = target: Neurogenic locus notch homolog protein 3 (Homo sapiens) (UniProt Q9UM47); experiment: small molecules binding NOTCH3 protein – biochemical, 635/667 nm fluorescence, primary screen (AID 1096); conditions: small-molecule microarray, 635 nm fluorescence, higher = more signal
[20] = probe aEGFR binding to arrayed compounds – biochemical, biotinylated probe, 635/667 nm fluorescence, primary screen (AID 1097); conditions: small-molecule microarray, higher = more signal;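 also: probe is a biotinylated anti-EGFR antibody binding compounds printed on slides; score combines fluorescence near 667 nm and signal to noise of each spot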

Sequence of Pro-neuregulin-1, membrane-bound isoform (Homo sapiens) (Q02297 whole entry, looked up, the tested form may be a part, canonical isoform): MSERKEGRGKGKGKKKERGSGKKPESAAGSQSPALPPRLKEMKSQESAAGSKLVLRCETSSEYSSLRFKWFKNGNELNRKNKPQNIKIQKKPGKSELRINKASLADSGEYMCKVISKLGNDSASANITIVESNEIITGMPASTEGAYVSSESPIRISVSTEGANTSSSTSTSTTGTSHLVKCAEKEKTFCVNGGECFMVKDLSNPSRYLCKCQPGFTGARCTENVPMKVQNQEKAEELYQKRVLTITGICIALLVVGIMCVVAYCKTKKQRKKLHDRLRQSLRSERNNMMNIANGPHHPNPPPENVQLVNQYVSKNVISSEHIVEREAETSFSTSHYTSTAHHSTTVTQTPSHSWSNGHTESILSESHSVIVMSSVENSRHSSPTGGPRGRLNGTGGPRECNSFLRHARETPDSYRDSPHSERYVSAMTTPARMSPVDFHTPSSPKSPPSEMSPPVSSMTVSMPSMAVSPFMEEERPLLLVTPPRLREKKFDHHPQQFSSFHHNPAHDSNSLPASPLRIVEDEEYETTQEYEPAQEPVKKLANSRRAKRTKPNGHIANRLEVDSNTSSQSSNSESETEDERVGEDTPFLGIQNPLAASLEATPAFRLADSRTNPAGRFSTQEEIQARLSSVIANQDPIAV
Sequence of Neurogenic locus notch homolog protein 2 (Homo sapiens) (Q04721 whole entry, looked up, canonical isoform): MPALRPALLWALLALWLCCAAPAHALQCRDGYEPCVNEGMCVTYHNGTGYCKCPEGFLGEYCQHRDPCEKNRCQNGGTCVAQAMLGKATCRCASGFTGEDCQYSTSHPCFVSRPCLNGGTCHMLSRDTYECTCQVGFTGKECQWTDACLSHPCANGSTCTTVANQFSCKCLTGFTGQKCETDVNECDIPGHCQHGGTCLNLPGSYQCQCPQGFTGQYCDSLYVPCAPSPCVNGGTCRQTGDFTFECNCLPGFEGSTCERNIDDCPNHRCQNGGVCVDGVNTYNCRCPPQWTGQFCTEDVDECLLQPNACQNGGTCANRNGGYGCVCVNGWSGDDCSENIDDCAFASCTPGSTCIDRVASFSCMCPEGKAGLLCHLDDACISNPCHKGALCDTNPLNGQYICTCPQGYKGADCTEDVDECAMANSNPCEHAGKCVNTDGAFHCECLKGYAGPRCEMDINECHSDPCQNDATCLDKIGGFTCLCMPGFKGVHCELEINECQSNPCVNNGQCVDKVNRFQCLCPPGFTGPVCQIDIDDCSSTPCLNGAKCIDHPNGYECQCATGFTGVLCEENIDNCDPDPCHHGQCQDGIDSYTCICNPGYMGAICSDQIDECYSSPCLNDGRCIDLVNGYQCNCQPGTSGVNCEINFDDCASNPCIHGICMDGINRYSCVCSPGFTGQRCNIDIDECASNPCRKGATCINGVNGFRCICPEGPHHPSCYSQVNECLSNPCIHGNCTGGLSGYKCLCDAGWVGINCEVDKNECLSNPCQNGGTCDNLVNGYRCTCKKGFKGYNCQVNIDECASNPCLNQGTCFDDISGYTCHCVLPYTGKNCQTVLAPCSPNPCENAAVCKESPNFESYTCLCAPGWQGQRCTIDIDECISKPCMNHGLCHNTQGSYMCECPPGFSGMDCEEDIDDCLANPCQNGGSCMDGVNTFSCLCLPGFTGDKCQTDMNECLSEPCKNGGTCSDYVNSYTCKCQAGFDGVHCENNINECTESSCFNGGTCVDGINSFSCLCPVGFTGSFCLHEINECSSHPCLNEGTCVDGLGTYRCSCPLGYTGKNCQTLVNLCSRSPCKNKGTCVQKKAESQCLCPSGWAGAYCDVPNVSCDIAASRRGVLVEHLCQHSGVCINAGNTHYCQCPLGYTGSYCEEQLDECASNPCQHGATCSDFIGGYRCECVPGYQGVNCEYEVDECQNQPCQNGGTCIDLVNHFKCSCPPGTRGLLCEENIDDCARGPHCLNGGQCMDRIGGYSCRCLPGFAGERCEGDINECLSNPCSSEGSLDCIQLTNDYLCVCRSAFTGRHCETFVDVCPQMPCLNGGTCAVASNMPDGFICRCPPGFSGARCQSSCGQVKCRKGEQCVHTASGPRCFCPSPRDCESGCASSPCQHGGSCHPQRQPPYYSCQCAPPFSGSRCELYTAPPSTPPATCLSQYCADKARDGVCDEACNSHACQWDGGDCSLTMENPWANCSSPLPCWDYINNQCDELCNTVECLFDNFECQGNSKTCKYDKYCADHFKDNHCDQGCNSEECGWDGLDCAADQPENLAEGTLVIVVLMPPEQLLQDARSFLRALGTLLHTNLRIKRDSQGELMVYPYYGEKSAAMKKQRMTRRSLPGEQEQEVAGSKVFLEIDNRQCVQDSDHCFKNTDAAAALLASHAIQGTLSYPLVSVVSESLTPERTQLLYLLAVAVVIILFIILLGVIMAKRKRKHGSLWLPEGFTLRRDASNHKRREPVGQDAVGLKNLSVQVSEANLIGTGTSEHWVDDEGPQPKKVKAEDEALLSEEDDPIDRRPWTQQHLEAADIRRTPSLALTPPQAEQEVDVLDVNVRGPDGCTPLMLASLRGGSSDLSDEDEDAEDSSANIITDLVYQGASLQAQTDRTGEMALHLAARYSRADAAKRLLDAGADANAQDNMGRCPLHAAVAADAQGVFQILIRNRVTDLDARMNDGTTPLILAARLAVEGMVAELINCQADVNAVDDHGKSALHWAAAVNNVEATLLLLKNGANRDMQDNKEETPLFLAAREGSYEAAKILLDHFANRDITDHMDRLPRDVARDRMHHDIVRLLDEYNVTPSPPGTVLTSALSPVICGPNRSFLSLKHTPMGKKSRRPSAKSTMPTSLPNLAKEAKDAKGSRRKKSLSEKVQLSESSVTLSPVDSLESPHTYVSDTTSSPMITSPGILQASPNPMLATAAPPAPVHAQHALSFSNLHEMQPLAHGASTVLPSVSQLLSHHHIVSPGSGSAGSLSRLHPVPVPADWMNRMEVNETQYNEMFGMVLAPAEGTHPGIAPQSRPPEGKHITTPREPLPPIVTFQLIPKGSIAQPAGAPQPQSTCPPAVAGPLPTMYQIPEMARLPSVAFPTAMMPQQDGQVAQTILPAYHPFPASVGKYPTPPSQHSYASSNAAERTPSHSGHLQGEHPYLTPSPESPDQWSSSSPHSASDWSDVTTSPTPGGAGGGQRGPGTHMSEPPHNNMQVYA
Sequence of Torsin-1A-interacting protein 2 (Homo sapiens) (Q8NFQ8 whole entry, looked up): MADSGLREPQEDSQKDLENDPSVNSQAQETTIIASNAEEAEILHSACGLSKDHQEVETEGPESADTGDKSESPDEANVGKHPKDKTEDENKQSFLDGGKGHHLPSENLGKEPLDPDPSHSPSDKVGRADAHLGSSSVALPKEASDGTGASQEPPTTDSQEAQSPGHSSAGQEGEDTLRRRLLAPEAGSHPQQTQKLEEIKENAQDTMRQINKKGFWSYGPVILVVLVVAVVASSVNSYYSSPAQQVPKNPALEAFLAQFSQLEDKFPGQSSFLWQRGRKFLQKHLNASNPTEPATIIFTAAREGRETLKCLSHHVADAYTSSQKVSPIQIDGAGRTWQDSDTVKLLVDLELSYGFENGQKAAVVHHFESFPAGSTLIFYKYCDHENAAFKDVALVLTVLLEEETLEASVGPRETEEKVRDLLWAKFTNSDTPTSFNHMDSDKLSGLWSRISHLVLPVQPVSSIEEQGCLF

| Structure (SMILES) | composite z-score [1] | composite z-score [2] | composite z-score [3] | composite z-score [4] | composite z-score [5] | composite z-score [6] | composite z-score [7] | z-score [8] | composite z-score [9] | composite z-score [10] | composite z-score [11] | z-score [12] | z-score [13] | z-score [14] | composite z-score [15] | z-score [16] | composite z-score [17] | composite z-score [18] | composite z-score [19] | composite z-score [20] |
| --- | --- | --- | --- | --- | --- | --- | --- | --- | --- | --- | --- | --- | --- | --- | --- | --- | --- | --- | --- | --- |
| CC[C@H]1C2=C3C(CC[C@H]4C(OCc5ccc(F)cc5C(F)(F)F)OC[C@](C)([C@@H]34)N(C(=O)OC(C)(C)C)C2)C(COC)C1COC (stereo not given in full) | -0.117 | -0.281 | 0.0253 | 0.0921 | 0.84 | 0.336 | -0.0151 | 1.18 (inactive) | 0.857 | -0.329 | -0.728 | 0.242 (inactive) | 0.78 (inactive) | 0.153 (inactive) | 1.68 | -0.773 (inactive) | 0.0392 | -0.207 | 0.949 | -0.113 |
| COc1ccc(CCN2C(=O)[C@@]3(Cc4ccccc42)c2ccccc2C(=O)N(Cc2ccccc2OC)[C@H]3c2ccc(CO)cc2)cc1 | 0.502 | -0.277 | 0.0252 | -0.0162 | -0.779 | -0.634 | -0.322 | -1.01 (inactive) | -0.275 | 0.21 | 0.177 | -0.585 (inactive) | -1.23 (inactive) | -1.42 (inactive) | 1.66 | 0.237 (inactive) | 0.0877 | -1.36 | -0.642 | -0.204 |
| CCOC(=O)c1ccc(NC(=O)O[C@H]2[C@H](OC(=O)Nc3ccc4c(c3)OCO4)[C@@H](OC(=O)Nc3ccc4c(c3)OCO4)[C@@H](OC)O[C@@H]2CO)cc1 | -0.0691 | 0.816 | 0.0121 | 1.03 | 1.39 | 1.74 | 1.35 | 6.39 (inactive) | 0.474 | -0.318 | 1.53 | 1.38 (inactive) | 2.29 (inactive) | 7.12 (inactive) | 3.27 | 1.15 (inactive) | 0.119 | 1.07 | 1 | 0.0815 |
| CN1C(=O)C2C=CC(C(O)C#Cc3ccccc3)N(Nc3ccccc3)C2C1=O (stereo not given) | 0.247 | 0.161 | 0.111 | 1.17 | 1.7 | 1.86 | 1.3 | 2.29 (inactive) | 1.71 | -0.0024 | 1.54 | 0.415 (inactive) | -1.18 (inactive) | 1 (inactive) | 3.4 | -0.672 (inactive) | 0.166 | 0.295 | 1.03 | 0.199 |
| COc1ccc(C#Cc2ccc3c(c2)[C@]2(C(=O)N3)[C@H](c3ccc(O)cc3)N3[C@H](c4ccccc4)[C@H](c4ccccc4)OC(=O)[C@H]3[C@@H]2C(=O)O)cc1 | -0.789 | 0.413 | -0.161 | 0.831 | 0.761 | 0.555 | 1.13 | -0.471 (inactive) | -0.541 | -1.08 | 0.525 | 1.11 (inactive) | -1.18 (inactive) | 0.0572 (inactive) | 3.12 | 1.43 (inactive) | -0.383 | -0.28 | -0.17 | -0.0507 |
